Test [1] concerns Proto-oncogene tyrosine-protein kinase receptor Ret (Homo sapiens), P07949 [Y791F]. Particulars: at 1 µM.
Test [2] deals with Macrophage-stimulating protein receptor (Homo sapiens) (UniProt Q04912). To be noted: at 0.1 µM.
The target is the same in test [3]. To be noted: at 1 µM.
Test [4] concerns the target Proto-oncogene tyrosine-protein kinase ROS (Homo sapiens) (UniProt P08922). Particulars: at 0.1 µM.
For test [5] the target is unchanged. Particulars: at 1 µM.
Test [6] concerns the target Proto-oncogene tyrosine-protein kinase Src (Homo sapiens) (UniProt P12931). Particulars: at 0.1 µM.
For test [7] the target is unchanged. To be noted: at 1 µM.
The target of test [8] is Tyrosine-protein kinase Srms (Homo sapiens) (UniProt Q9H3Y6). Particulars: at 0.1 µM.
Test [9] has the same target. Particulars: at 1 µM.
For test [10], the target named is Tyrosine-protein kinase SYK (Homo sapiens) (UniProt P43405). To be noted: at 0.1 µM.
Test [11] shares this target. To be noted: at 1 µM.
The target in test [12] is T1, Tyrosine-protein kinase Tec (Homo sapiens) (UniProt P42680).
T1 sequence (whole entry): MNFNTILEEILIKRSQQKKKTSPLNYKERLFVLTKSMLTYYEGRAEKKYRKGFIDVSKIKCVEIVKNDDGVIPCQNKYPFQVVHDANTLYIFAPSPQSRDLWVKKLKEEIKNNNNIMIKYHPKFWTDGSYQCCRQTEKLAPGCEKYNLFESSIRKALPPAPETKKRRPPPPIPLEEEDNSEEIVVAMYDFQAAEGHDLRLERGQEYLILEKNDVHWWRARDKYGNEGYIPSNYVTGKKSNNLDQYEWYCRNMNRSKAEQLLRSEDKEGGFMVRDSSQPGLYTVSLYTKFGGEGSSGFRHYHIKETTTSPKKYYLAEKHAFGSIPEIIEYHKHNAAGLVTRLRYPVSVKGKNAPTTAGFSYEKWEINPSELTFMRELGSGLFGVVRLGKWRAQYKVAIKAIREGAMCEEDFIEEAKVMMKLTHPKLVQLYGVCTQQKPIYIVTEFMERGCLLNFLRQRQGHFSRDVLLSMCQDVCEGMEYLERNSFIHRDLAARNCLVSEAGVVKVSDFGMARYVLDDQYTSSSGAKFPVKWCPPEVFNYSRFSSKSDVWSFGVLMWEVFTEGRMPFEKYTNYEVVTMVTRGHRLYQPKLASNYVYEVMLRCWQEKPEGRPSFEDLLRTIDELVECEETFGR
Particulars: at 0.1 µM.

Test [13] concerns the target T1, Tyrosine-protein kinase Tec (Homo sapiens). Particulars: at 1 µM.
Test [14] addresses Angiopoietin-1 receptor (Homo sapiens) (UniProt Q02763). Particulars: at 0.1 µM.
Test [15] shares this target. To be noted: at 1 µM.
In test [16] the target is T2, Non-receptor tyrosine-protein kinase TNK1 (Homo sapiens) (UniProt Q13470).
T2 sequence (whole entry): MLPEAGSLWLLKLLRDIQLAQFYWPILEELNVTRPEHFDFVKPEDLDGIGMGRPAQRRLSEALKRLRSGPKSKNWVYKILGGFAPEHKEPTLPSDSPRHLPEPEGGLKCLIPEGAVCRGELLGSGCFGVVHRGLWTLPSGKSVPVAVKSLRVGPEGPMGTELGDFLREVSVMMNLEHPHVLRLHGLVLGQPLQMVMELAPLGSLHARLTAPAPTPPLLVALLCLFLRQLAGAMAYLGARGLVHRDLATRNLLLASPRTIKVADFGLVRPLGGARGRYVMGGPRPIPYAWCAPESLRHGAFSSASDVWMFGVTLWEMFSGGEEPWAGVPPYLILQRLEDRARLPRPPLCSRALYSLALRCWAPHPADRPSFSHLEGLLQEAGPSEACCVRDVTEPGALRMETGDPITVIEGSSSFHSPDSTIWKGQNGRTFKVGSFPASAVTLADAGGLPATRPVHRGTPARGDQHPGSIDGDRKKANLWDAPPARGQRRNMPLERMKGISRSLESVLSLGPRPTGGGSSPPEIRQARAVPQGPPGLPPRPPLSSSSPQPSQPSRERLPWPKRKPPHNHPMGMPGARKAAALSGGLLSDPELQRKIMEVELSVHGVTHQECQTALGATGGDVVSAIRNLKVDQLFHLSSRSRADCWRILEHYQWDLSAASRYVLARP
Particulars: at 0.1 µM.

For test [17], the target named is T2, Non-receptor tyrosine-protein kinase TNK1 (Homo sapiens). To be noted: at 1 µM.
In test [18] the target is Activated CDC42 kinase 1 (Homo sapiens) (UniProt Q07912). Particulars: at 0.1 µM.
Test [19] shares this target. To be noted: at 1 µM.
Test [20] has as its target High affinity nerve growth factor receptor (Homo sapiens) (UniProt P04629). To be noted: at 0.1 µM.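 Note: each value is a mean of replicate percent inhibition readings against TRKA kinase.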

Each structure is given as a SMILES string.

Here are results for seven molecules from ChEMBL document CHEMBL1961873, “Compounds: GSK PKIS; Assays: Nanosyn kinase panel” (2012).

Sequence of Macrophage-stimulating protein receptor (Homo sapiens) (Q04912 25-304 limits assumed): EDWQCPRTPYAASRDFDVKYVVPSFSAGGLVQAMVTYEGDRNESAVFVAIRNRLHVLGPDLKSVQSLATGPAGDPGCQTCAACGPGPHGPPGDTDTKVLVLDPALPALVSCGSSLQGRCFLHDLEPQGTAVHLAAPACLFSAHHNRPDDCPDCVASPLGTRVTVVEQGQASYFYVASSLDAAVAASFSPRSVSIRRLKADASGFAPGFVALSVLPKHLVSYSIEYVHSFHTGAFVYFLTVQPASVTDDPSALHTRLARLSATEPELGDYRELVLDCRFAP
Sequence of Macrophage-stimulating protein receptor (Homo sapiens) (Q04912 310-1400 limits assumed): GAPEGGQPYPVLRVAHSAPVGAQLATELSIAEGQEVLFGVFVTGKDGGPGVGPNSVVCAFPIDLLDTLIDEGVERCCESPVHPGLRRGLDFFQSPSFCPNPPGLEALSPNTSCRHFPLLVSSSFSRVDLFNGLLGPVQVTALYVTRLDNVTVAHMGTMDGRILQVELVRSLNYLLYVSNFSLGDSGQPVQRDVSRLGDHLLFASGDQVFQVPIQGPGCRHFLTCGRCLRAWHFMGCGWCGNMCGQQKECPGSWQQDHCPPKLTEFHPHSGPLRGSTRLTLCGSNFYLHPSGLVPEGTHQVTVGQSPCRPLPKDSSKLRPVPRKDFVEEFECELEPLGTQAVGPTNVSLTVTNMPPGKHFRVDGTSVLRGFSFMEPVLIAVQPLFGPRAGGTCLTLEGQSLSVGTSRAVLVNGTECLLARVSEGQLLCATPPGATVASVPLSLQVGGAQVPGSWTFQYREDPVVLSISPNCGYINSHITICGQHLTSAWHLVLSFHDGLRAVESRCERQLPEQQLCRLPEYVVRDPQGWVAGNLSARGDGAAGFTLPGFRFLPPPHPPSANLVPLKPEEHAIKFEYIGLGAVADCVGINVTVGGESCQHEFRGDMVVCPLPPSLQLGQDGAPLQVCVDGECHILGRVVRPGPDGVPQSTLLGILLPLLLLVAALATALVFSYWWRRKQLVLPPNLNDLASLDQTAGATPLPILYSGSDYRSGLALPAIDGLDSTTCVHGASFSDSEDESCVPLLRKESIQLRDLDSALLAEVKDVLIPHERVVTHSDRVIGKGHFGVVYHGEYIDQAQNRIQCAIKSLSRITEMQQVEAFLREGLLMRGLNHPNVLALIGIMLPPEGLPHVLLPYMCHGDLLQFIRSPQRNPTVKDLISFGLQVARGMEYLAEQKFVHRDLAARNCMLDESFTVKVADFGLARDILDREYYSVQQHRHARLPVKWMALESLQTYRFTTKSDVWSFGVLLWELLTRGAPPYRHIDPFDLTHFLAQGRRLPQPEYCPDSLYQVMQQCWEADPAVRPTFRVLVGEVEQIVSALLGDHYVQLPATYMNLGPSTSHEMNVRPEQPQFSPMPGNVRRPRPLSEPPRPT
Sequence of Tyrosine-protein kinase Srms (Homo sapiens) (Q9H3Y6 whole entry): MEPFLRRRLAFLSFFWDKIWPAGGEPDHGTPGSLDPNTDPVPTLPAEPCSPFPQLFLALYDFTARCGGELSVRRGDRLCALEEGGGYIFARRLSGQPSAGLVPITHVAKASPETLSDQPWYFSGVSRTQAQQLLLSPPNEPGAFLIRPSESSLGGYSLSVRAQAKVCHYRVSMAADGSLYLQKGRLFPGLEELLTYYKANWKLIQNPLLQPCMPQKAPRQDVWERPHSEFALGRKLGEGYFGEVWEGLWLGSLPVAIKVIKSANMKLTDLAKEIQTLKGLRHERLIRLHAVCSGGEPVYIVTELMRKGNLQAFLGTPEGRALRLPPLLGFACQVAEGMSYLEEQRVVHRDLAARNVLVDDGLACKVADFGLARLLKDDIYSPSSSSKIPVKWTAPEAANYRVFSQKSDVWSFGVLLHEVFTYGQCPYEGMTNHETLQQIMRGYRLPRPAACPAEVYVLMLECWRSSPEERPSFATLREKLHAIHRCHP
Sequence of Activated CDC42 kinase 1 (Homo sapiens) (Q07912 whole entry, looked up): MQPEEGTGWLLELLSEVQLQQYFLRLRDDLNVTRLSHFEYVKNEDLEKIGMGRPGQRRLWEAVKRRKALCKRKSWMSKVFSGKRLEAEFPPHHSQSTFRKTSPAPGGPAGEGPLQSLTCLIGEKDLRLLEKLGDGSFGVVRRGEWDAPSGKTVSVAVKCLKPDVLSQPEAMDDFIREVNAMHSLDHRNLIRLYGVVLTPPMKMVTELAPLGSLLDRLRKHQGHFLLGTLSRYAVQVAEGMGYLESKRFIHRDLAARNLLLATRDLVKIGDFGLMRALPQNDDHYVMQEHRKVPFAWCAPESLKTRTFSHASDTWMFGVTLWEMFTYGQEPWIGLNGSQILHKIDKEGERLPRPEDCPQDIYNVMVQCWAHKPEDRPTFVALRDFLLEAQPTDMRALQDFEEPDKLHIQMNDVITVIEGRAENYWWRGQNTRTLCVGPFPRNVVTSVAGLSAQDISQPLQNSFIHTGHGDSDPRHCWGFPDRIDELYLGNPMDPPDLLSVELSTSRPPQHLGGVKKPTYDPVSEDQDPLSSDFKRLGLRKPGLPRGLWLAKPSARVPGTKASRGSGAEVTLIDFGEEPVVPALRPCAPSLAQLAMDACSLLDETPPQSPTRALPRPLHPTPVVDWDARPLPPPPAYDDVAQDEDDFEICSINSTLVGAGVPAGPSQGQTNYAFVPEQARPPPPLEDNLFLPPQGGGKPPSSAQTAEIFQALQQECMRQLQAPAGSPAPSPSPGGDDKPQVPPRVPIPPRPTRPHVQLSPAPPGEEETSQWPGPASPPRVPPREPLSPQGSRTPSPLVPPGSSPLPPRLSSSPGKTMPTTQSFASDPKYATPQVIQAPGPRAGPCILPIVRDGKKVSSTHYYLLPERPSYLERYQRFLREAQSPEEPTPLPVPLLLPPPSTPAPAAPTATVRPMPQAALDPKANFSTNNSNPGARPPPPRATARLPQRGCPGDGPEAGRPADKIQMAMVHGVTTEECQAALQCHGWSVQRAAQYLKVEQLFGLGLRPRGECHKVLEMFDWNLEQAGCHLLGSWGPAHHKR
Sequence of Proto-oncogene tyrosine-protein kinase receptor Ret (Homo sapiens), P07949 [Y791F] (P07949 whole entry Y791F): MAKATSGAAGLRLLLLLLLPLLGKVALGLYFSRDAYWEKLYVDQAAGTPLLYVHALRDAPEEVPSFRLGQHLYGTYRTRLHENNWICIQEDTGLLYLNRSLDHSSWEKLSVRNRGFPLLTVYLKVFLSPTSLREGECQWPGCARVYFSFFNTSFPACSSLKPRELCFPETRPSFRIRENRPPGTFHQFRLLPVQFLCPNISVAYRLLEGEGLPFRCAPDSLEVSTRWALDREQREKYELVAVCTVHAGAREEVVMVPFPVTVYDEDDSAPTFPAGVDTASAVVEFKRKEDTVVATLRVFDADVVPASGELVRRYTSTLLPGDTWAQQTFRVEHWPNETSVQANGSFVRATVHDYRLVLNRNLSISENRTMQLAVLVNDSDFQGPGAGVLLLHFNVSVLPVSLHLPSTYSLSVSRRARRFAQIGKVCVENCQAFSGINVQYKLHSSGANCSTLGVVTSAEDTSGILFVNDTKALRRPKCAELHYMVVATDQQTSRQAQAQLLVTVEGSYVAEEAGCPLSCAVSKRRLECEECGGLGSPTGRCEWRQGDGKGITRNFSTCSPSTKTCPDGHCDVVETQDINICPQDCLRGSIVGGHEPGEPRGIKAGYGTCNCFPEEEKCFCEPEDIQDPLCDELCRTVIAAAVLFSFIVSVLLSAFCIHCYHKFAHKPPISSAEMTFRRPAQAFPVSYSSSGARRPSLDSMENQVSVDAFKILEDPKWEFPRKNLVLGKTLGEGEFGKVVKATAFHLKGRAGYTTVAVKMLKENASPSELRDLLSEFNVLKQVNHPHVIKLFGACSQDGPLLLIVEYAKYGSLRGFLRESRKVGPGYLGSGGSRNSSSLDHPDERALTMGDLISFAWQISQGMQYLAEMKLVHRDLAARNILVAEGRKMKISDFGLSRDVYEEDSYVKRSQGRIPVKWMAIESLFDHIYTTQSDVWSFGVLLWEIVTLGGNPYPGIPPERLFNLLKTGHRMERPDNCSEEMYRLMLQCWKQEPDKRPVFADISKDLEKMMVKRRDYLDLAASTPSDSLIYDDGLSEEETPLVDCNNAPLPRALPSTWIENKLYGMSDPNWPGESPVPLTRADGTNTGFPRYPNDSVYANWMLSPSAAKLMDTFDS
Sequence of High affinity nerve growth factor receptor (Homo sapiens) (P04629 33-796 limits assumed): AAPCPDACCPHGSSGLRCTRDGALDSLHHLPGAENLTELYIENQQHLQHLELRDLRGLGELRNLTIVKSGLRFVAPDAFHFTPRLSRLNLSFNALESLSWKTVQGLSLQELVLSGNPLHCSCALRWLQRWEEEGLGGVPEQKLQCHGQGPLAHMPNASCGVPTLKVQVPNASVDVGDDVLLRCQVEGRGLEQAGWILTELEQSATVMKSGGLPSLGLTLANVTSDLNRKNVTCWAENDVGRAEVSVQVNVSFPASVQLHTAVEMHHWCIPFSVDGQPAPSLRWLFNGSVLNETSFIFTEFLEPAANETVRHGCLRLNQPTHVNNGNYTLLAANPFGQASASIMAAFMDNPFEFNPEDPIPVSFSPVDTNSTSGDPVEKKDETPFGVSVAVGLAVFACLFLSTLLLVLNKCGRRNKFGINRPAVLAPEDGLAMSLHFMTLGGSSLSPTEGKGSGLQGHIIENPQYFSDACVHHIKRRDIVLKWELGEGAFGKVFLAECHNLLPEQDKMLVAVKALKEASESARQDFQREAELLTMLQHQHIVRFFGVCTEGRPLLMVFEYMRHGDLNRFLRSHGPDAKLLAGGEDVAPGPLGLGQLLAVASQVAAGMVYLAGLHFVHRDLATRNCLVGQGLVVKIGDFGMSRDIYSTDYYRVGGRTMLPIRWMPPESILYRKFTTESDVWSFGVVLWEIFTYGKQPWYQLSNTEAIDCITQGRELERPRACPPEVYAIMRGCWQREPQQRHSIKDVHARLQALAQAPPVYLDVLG

One may read the inhibition as the drop in the measured response relative to a control, in per cent. In the case of `N#Cc1c(NC(=O)c2cccc3ccccc23)sc2c1CCCC2`, the inhibition in test [1] worked out at 2.2%; in test [2], 1.52%; in test [3], 3.88%; in [4], 3.2%; in test [5], 5.26%; in test [6], 12.3%. Moreover, the inhibition in test [7] is 7.06%; in [8], -0.23%; in [9], -0.56%; in test [10] it was -4.41%; in test [11], 2.16%; in [12] it was 2.31%. Also, the inhibition in test [13] is 3.43%; in [14] it was 2.34%; in test [15], 6.02%; in test [16] it was 1.31%; in test [17], -2.02%; in test [18] it was 0.12%. Also, the inhibition was 0.56% in [19] and 3.35% in test [20].

For the molecule `NC(=O)c1ccc(-c2nc(-c3ccccn3)c(-c3ccc4c(c3)OCO4)[nH]2)cc1`, the inhibition in [1] is 13.7%; in [2], -0.12%; in test [3], -1.49%; in [4], 2.07%; in test [5] it was 2.89%; in test [6], 3.87%. The inhibition turned out to be 4.86% in [7]; 2.17% in test [8]; 1.98% in [9]; 0.63% in test [10]; 0.21% in [11]; 3.16% in test [12]. The inhibition was 2.63% in test [13]; 5.33% in test [14]; 5.38% in [15]; 1.36% in [16]; -0.98% in test [17]; 0.29% in [18]. Also, the inhibition in [19] was found to be 1.03%; in test [20] it was 1.52%.

With `COc1ccc(COc2ccc(Cc3cnc(N)nc3N)cc2OC)cc1`, the inhibition in test [1] stood at 4.28%; in test [2], 1.99%; in test [3], 5.55%; in test [4], 5.47%; in test [5] it was 4.98%; in [6] it was 3.77%. The inhibition in [7] was 1.97%; in test [8], 1.82%; in test [9] it was 1.88%; in [10], 1.51%; in [11] it was 0.65%; in test [12] it was 1.62%. Besides, the inhibition in [13] is 2.91%; in [14], 2.2%; in test [15], 8.78%; in test [16], 0.7%; in test [17] it was -8.3%; in [18], 2.24%. Besides, the inhibition in [19] is 3.64%; in test [20], 32.4%.

As to `COc1cc(C)c(NC(=O)CN(C)C)cc1Nc1nc(Nc2cccc(F)c2C(N)=O)c2cc[nH]c2n1`, the inhibition in test [1] is 2.8%; in test [2], 3.91%; in test [3] it was 3.91%; in test [4], 79.7%; in [5], 86%; in test [6] it was 11.1%. For the same molecule, the inhibition in test [7] is 6.65%; in [8] it was 1.04%; in test [9], 1.18%; in [10], 0.17%; in [11] it was 0.44%; in test [12] it was 1.93%. Also, the inhibition is 3.64% in test [13]; 0.55% in [14]; 0.17% in test [15]; 30.8% in test [16]; 73.4% in test [17]; 1.18% in test [18]. In addition, the inhibition came to 14% in [19] and 2.31% in [20].

Regarding `CCCN1CCC(Oc2cc(Nc3nc(Nc4cccc(F)c4C(N)=O)c4cc[nH]c4n3)c(OC)cc2Cl)CC1`, the inhibition is 16.9% in [1]; 1.16% in test [2]; 6.9% in test [3]; 8.27% in test [4]; 38.9% in [5]; -3.73% in test [6]. In addition, the inhibition in [7] was determined as 6.62%; in [8], 2.85%; in [9] it was 0.37%; in [10], 1.01%; in test [11], 2.76%; in [12], 1%. In addition, the inhibition in [13] is 3.16%; in [14], 4.02%; in test [15], 10.1%; in [16] it was -2.66%; in test [17], 1.46%; in test [18], -0.19%. For the same molecule, the inhibition came to 2.16% in test [19] and 2.22% in [20].

With `Cc1nn(C)c2cc(N(C)c3ccnc(Nc4cccc(S(N)(=O)=O)c4)n3)ccc12`, the inhibition came to 46.8% in [1]; 5.47% in test [2]; 22.4% in test [3]; 63.2% in test [4]; 80.2% in test [5]; 11.1% in test [6]. The inhibition was 49.5% in test [7]; 0.83% in [8]; 9.11% in [9]; -6.41% in test [10]; -0.53% in test [11]; 25.8% in test [12]. Further, the inhibition stood at 67.9% in [13]; 10.6% in test [14]; 52.5% in [15]; 30% in test [16]; 80.7% in [17]; 0.86% in test [18]. Besides, the inhibition in test [19] was found to be 10.2%; in test [20] it was 2.81%.

In the case of `Cc1cc(O)cc(C)c1/C=C/c1cncc(-c2nn[nH]n2)c1`, the inhibition is 14.4% in test [1]; 3.43% in test [2]; 8.76% in test [3]; 6.66% in test [4]; 11.7% in [5]; 11.4% in [6]. Further, the inhibition in test [7] is 69.4%; in test [8] it was 9.68%; in [9] it was 48.1%; in [10] it was -3.2%; in [11] it was -1.42%; in [12], 15.1%. Moreover, the inhibition turned out to be 65% in [13]; 4% in test [14]; 4.4% in test [15]; 35.1% in test [16]; 84.2% in test [17]; 1.68% in [18]. The inhibition in test [19] came to 22%; in test [20] it was 3.09%.
